Laboratory results reported in the supplement of paper PMC7366291.
Where a name gives a salt, the structure may show the parent alone. ± gives the standard deviation or the standard deviation of the averaged measurements.

test system: Danio rerio Tg(wt1b:EGFP) embryo, pronephros; test: glomerular separation, fold change vs DMSO control; higher = glomeruli further apart (abnormal); settings: 25 µM; exposure: 24-48 hpf
How it was run: (§1)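 Distances and angles describing the pronephros were computed by a Fiji macro from 16 reference points set manually on maximum projections of dorsal images. These images came from dechorionated Tg(wt1b:EGFP) zebrafish embryos held in agarose-filled 96-well plates after exposure to 25 μM compound in 0.5% DMSO, in HEPES-buffered E3 with 0.003% PTU, from 24 to 48 hpf at 28.5°C. Any value more than 2 SD from the feature mean was excluded. Features are stated as fold change relative to the mean of same-day DMSO-treated embryos.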

| Structure (SMILES) | glomerular separation |
| --- | --- |
| CC[N+](CC)(CC)CCOc1cccc(OCC[N+](CC)(CC)CC)c1OCC[N+](CC)(CC)CC [Gallamine triethiodide] | 1.13 ± 0.48 |
| CCCCc1oc2ccccc2c1C(=O)c1cc(I)c(OCCN(CC)CC)c(I)c1 [Amiodarone hydrochloride] | 2 ± 1.1 |
| CN(C)CCCO[C@@H]1[C@H]2OC(C)(C)O[C@H]2O[C@@H]1[C@H](O)CO [Amiprilose hydrochloride] | 1.12 ± 0.66 |
| O=C1[C@H](CC[C@H](O)c2ccc(F)cc2)[C@@H](c2ccc(O)cc2)N1c1ccc(F)cc1 [Ezetimibe] | 1.28 ± 0.36 |
| Cc1ccc(-c2ncc(Cl)cc2-c2ccc(S(C)(=O)=O)cc2)cn1 [Etoricoxib] | 0.967 ± 0.19 |
| COc1ncnc(NS(=O)(=O)c2ccc(N)cc2)c1OC [Sulfadoxine] | 0.694 ± 0.18 |

test system: Danio rerio Tg(wt1b:EGFP) embryo, pronephros; test: glomerular width (mean of left and right), fold change vs DMSO control; higher = wider glomerulus; settings: 25 µM; exposure: 24-48 hpf
How it was run: as §1

| Structure (SMILES) | glomerular width |
| --- | --- |
| Cn1c([N+](=O)[O-])cnc1COC(N)=O [Ronidazole] | 0.99 ± 0.011 |
| COc1ccc(Cl)cc1C(=O)NCCc1ccc(S(=O)(=O)NC(=O)NC2CCCCC2)cc1 [Glibenclamide] | 1.05 ± 0.023 |
| CC1(C)[C@@H](OC(=O)CCC(=O)O)CC[C@]2(C)[C@H]3C(=O)C=C4[C@@H]5C[C@@](C)(C(=O)O)CC[C@]5(C)CC[C@@]4(C)[C@]3(C)CC[C@@H]12 [Carbenoxolone disodium salt] | 1.04 ± 0.031 |
| O=C(O)CCC(=O)c1ccc(-c2ccccc2)cc1 [Fenbufen] | 0.729 ± 0.11 |
| CCN[C@H]1C[C@H](C)S(=O)(=O)c2sc(S(N)(=O)=O)cc21 [Dorzolamide hydrochloride] | 0.955 ± 0.029 |
| O=C(O)CCCC[C@@H]1SC[C@@H]2NC(=O)N[C@@H]21 [Biotin] | 0.993 ± 0.043 |
| CSc1ccc2c(c1)N(CCC1CCCCN1C)c1ccccc1S2 (stereo not given) [Thioridazine hydrochloride] | 1.03 ± 0.047 |
| COc1ccc(C(=O)NCc2ccc(OCCN(C)C)cc2)cc1OC [Itopride] | 0.962 ± 0.017 |
| OC(Cn1cncn1)(Cn1cncn1)c1ccc(F)cc1F [Fluconazole] | 0.967 ± 0.095 |
| COc1ccc(CN(CCN(C)C)c2ccccn2)cc1 [Pyrilamine maleate] | 1.03 ± 0.018 |
| NCCCCCC(=O)O [Aminocaproic acid] | 0.961 ± 0.022 |
| CC[C@H]1OC(=O)[C@H](C)[C@@H](O[C@H]2C[C@@](C)(OC)[C@@H](O)[C@H](C)O2)[C@H](C)[C@@H](O[C@@H]2O[C@H](C)C[C@H](N(C)C)[C@H]2O)[C@](C)(O)C[C@@H](C)CN(C)[C@H](C)[C@@H](O)[C@]1(C)O [Azithromycin] | 0.945 ± 0.022 |
| CCC(C)(CN(C)C)OC(=O)c1ccccc1 (stereo not given) [Amyleine hydrochloride] | 1.04 ± 0.028 |
| CCCOc1cc(N)ccc1C(=O)OCCN(CC)CC [Propoxycaine hydrochloride] | 0.982 ± 0.023 |
| O=C1CCc2ccc(OCCCCN3CCN(c4cccc(Cl)c4Cl)CC3)cc2N1 [Aripiprazole] | 0.888 ± 0.06 |
| O=C(O)Cc1ccc(-c2ccccc2)cc1 [Felbinac] | 0.627 ± 0.0096 |
| COc1ccc(C(=O)c2ccccc2)c(O)c1 [Oxybenzone] | 1.09 ± 0.026 |
| C[C@H](N)[C@H](O)c1cccc(O)c1 [Metaraminol bitartrate] | 0.961 ± 0.083 |
| CN1CCCCC1CCN1c2ccccc2Sc2ccc([S+](C)[O-])cc21 (stereo not given) [Mesoridazine besylate] | 0.916 ± 0.033 |
| CCOc1nc2cccc(C(=O)O)c2n1Cc1ccc(-c2ccccc2-c2nnn[nH]2)cc1 [Candesartan] | 1.03 ± 0.023 |

| Structure (SMILES) | glomerular width |
| --- | --- |
| O=C(Nc1ccccc1)OCC(CN1CCCCC1)OC(=O)Nc1ccccc1 (stereo not given) [Diperodon hydrochloride] | 0.984 ± 0.04 |
| CCCCCCC[N+](CC)(CC)CCCCc1ccc(Cl)cc1 [Clofilium tosylate] | 1.04 ± 0.059 |
| Cc1ccc(/C(=C\CN2CCCC2)c2ccccn2)cc1 [Triprolidine hydrochloride] | 1.035 ± 0.0046 |
| O=C(c1ccc(OCCN2CCCCC2)cc1)c1c(-c2ccc(O)cc2)sc2cc(O)ccc12 [Raloxifene hydrochloride] | 0.98 ± 0.059 |
| CN(C)CCOC(c1ccc(Cl)cc1)c1ccccn1 (stereo not given) [Carbinoxamine maleate salt] | 0.999 ± 0.048 |
| C#C[C@]1(O)CC[C@H]2[C@@H]3CCC4=CC(=O)CC[C@@H]4[C@H]3CC[C@@]21C [Norethindrone] | 0.934 ± 0.068 |
| CN1C(C(=O)Nc2ccccn2)=C(O)c2ccccc2S1(=O)=O [Piroxicam] | 0.525 ± 0.012 |
| C[C@@H](O)[C@H]1C(=O)N2C(C(=O)O)=C(S[C@@H]3CN[C@H](C(=O)N(C)C)C3)[C@H](C)[C@H]12 [Meropenem] | 0.957 ± 0.021 |
| Cc1cccc(CN2CCN(C(c3ccccc3)c3ccc(Cl)cc3)CC2)c1 (stereo not given) [Meclozine dihydrochloride] | 0.93 ± 0.015 |
| CCN(CC)CCOC(=O)C(c1ccccc1)c1ccccc1 [Adiphenine hydrochloride] | 0.979 ± 0.026 |
| CCOC(=O)C1=C(C)NC(C)=C(C(=O)OC)C1c1cccc(Cl)c1Cl (stereo not given) [Felodipine] | 0.634 ± 0.029 |
| COc1ccc(CC2c3cc(OC)c(OC)cc3CC[N+]2(C)CCC(=O)OCCCCCOC(=O)CC[N+]2(C)CCc3cc(OC)c(OC)cc3C2Cc2ccc(OC)c(OC)c2)cc1OC (stereo not given) [Atracurium besylate] | 0.944 ± 0.012 |
| CC(C)(C)NCC(O)COc1cccc2c1CCC(=O)N2 (stereo not given) [Carteolol hydrochloride] | 0.909 ± 0.034 |
| CC[N+](CC)(CC)CCOc1cccc(OCC[N+](CC)(CC)CC)c1OCC[N+](CC)(CC)CC [Gallamine triethiodide] | 1.03 ± 0.04 |
| CCCCc1oc2ccccc2c1C(=O)c1cc(I)c(OCCN(CC)CC)c(I)c1 [Amiodarone hydrochloride] | 0.862 ± 0.021 |
| CN(C)CCCO[C@@H]1[C@H]2OC(C)(C)O[C@H]2O[C@@H]1[C@H](O)CO [Amiprilose hydrochloride] | 1.08 ± 0.071 |
| O=C1[C@H](CC[C@H](O)c2ccc(F)cc2)[C@@H](c2ccc(O)cc2)N1c1ccc(F)cc1 [Ezetimibe] | 1.01 ± 0.015 |
| Cc1ccc(-c2ncc(Cl)cc2-c2ccc(S(C)(=O)=O)cc2)cn1 [Etoricoxib] | 1.023 ± 0.0032 |
| COc1ncnc(NS(=O)(=O)c2ccc(N)cc2)c1OC [Sulfadoxine] | 0.997 ± 0.062 |
